Experimental data published in PubChem BioAssay.
Unmarked numbers belong to inactive results. For some assays here: Measured potencies and affinities stand elsewhere. Active and inactive are the calls of the source. Unless noted, how the calls were made is not given here.

Columns and labels:
[1] = antimalarial activity against Dd2 strain (AID 2302;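 active means growth inhibition above 50% at the single 2 µM test dose, taken to imply half-maximal potency below 2 µM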;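 further: 0% = DMSO untreated growth and 100% = chloroquine plus artemisinin killed control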); conditions: P. falciparum Dd2 in RBCs, LDH growth readout, 72 h; at 2 µM; hits give high values
[2] = human hepatoma cell viability loss – ATP luminescence, cytotoxicity control for P. falciparum antimalarial project, primary screen (AID 2303;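 active means inhibition above 50%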;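 further: 0% = DMSO wells and 100% = digitonin-killed cells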); conditions: HepG2 viability, 24-48 h, at 10 µM, hits give high values
[3] = target: L-lactate dehydrogenase (Plasmodium falciparum (isolate CDC / Honduras)) (UniProt Q27743); assay: PfLDH activity inhibition – cell lysate, 3D7 strain, counter-screen for P. falciparum growth inhibition project (AID 2304);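 further: 0% = vehicle and 100% = reference inhibitor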; conditions: P. falciparum 3D7 crude extract, LDH APAD/NBT absorbance; at 2 µM; hits give high values
[4] = inhibition of 3D7 malaria parasite growth – strain 3D7 (AID 2306);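 further: 0% = DMSO wells and 100% = chloroquine plus artemisinin control wells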; conditions: P. falciparum 3D7 erythrocytic growth, LDH absorbance, 72 h; at 2 µM; hits give high values
[5] = target: Calcium-dependent protein kinase 1 (Plasmodium falciparum (isolate 3D7)) (UniProt P62344); assay: PfCDPK1 kinase inhibitors, biochemical, TCAMS library (AID 1159585; cut-off not given, nearly all actives have IC50 up to about 0.98 µM;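 further: inhibitors leave more ATP so luminescence rises with inhibition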); conditions: recombinant PfCDPK1, Kinase-Glo ATP depletion luminescence
[6] = target: Plasmodium falciparum protein kinase 6 (PK6, PF3D7_1337100) (UniProt Q8IDW1); assay: PfPK6 kinase inhibitors, biochemical, TCAMS library (AID 1159586); conditions: recombinant PfPK6, Kinase-Glo ATP depletion luminescence
[7] = target: Protein kinase 7 (PK7), Plasmodium falciparum 3D7 (PF3D7_0213400) (UniProt Q7YTF7); assay: inhibition of Plasmodium PK7 catalytic activity – biochemical, TCAMS antimalarial set, Kinase-Glo luminescence (AID 1159587); conditions: recombinant PfPK7, Kinase-Glo ATP depletion luminescence
[8] = target: Calcium-dependent protein kinase 4 (Plasmodium falciparum (isolate 3D7)) (UniProt Q8IBS5); assay: PfCDPK4 kinase inhibitors, biochemical, TCAMS library (AID 1159588; cut-off not given, nearly all actives have IC50 up to about 0.91 µM); conditions: recombinant PfCDPK4, Kinase-Glo ATP depletion luminescence
Chain of Calcium-dependent protein kinase 4 (Plasmodium falciparum (isolate 3D7)) (Q8IBS5 whole entry, looked up): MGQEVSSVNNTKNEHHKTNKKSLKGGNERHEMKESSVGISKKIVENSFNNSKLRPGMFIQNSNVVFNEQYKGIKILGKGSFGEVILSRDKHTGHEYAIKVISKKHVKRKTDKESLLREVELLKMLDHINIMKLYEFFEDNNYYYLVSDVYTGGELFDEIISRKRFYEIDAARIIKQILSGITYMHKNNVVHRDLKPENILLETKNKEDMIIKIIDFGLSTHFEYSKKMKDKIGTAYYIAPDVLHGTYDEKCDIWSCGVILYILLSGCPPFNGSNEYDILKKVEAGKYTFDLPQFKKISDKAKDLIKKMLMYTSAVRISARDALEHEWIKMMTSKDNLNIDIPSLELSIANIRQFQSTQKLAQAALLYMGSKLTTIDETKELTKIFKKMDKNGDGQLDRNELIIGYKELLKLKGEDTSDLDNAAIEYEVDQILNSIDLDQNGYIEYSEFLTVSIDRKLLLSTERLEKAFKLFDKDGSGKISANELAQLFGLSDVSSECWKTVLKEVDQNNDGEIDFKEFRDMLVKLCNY

Chain of Calcium-dependent protein kinase 1 (Plasmodium falciparum (isolate 3D7)) (P62344 whole entry, looked up): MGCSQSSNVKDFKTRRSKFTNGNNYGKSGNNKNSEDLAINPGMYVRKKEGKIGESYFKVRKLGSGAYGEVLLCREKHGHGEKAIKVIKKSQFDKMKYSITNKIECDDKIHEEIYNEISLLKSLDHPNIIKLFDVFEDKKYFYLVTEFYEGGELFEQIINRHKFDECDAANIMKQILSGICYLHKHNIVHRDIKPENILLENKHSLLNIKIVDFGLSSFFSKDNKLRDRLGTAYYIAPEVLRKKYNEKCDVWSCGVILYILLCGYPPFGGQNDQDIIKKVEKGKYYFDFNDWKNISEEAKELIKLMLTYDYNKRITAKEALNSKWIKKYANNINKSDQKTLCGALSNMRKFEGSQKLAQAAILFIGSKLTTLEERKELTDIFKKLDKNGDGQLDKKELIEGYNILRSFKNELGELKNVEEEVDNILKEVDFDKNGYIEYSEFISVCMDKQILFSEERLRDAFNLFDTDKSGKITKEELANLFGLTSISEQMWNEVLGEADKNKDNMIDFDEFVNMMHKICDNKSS
Chain of Protein kinase 7 (PK7), Plasmodium falciparum 3D7 (PF3D7_0213400) (Q7YTF7 1-343): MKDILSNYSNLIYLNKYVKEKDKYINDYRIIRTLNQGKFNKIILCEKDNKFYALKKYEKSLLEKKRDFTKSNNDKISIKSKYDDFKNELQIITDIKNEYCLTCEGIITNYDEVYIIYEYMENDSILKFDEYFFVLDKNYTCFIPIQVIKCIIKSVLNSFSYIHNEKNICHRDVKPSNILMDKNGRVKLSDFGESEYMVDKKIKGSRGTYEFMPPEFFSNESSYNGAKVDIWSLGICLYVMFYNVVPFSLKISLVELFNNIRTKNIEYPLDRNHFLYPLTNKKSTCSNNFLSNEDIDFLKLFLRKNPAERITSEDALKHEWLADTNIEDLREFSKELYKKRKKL
Chain of Plasmodium falciparum protein kinase 6 (PK6, PF3D7_1337100) (Q8IDW1 1-305): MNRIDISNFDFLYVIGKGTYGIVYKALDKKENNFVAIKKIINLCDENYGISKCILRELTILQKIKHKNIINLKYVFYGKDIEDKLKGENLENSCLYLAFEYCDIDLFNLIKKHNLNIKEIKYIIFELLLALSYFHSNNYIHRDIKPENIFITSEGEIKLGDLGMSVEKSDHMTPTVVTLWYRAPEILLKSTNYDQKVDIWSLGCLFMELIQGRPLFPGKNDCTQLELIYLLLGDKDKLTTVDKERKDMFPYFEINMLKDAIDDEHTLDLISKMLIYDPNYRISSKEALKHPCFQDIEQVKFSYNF
Chain of L-lactate dehydrogenase (Plasmodium falciparum (isolate CDC / Honduras)) (Q27743 whole entry, looked up): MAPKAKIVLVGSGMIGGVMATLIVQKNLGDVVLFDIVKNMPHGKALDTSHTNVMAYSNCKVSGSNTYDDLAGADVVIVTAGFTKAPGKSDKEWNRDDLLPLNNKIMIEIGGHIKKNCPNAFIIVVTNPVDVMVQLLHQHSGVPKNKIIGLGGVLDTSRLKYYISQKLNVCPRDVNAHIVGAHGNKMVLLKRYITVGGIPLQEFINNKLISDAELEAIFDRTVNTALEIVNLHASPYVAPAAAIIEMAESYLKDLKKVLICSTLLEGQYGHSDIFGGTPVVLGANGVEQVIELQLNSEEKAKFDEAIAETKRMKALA

Structure (SMILES)	growth inhibition [1]	inhibition [2]	inhibition [3] [%]	growth inhibition [4]	outcome [5]	outcome [6]	outcome [7]	outcome [8]
Clc1ccccc1CNc1noc(-c2sccc2Br)n1	93% (active)	0%	-7	97% (active)	inactive	inactive	inactive	inactive
CCOC(=O)c1cc(C(=O)NCCCCN2CCC(c3ccc(CC)cc3OCC)CC2)ccc1-c1ccc(C(F)(F)F)cc1	71% (active)	74% (active)	-1	99% (active)	inactive	inactive	inactive	inactive
O=S(=O)(ON=C1CCc2ccccc21)c1ccc(Cl)cc1	79% (active)	-2%	3	100% (active)	inactive	inactive	inactive	inactive
CCC(CN1C(=O)C(c2ccccc2)(c2ccccc2)N=C1N)c1ccccc1 (stereo not given)	98% (active)	11%	-2	98% (active)	inactive	inactive	inactive	inactive
O=C(NCCCN1CCC(N2CCCCC2)CC1)c1ccc2nc(N3CCCCC3)sc2c1	20%	11%	-1	89% (active)	inactive	inactive	inactive	inactive
O=S(=O)(c1ccccc1)n1ccc2cc(Nc3ncnc4cc(C#C[C@H]5CCCN5)sc34)ccc21	56% (active)	50% (active)	-3	85% (active)	inactive	inactive	inactive	inactive
CCN(CC)CCN(Cc1ccc(-c2ccc(C(F)(F)F)cc2)cc1)C(=O)c1c[nH]c2ccc(Br)cc12	74% (active)	80% (active)	-4	90% (active)	inactive	inactive	inactive	inactive
COCCCNc1sc(S(=O)(=O)c2ccccc2)nc1S(=O)(=O)c1ccc(C)cc1	44%	7%	-1	84% (active)	inactive	inactive	inactive	inactive
CN(C)CCNC(=O)NC1CN(c2ncnc3cc(-c4ccccc4)sc23)C1	39%	7%	5	100% (active)	inactive	inactive	inactive	inactive
Cc1cc(NCCC(=O)NCc2cccc(F)c2)nc(NCCc2ccc(F)cc2)n1	2%	0%	-1	89% (active)	inactive	inactive	inactive	inactive
CCc1cccc2sc(N3CCN(C(=O)c4ccc([N+](=O)[O-])o4)CC3)nc12	94% (active)	2%	0	97% (active)	inactive	inactive	inactive	inactive
CN1CCN(CCCN(Cc2cccc(-c3ccc(CNCCc4ccccc4)cc3)c2)C(=O)Nc2ccccc2)CC1	91% (active)	61% (active)	3	100% (active)	inactive	inactive	inactive	inactive
CC(C)COc1ccc(Cl)cc1Cc1ccc(-c2nc3c(F)cccc3[nH]2)o1	47%	15%	-1	98% (active)	inactive	inactive	inactive	inactive
COc1cc(Cc2cnc(N)nc2N)cc(OCCCCCC(N)=O)c1OC	-3%	-33%	0	90% (active)	inactive	inactive	inactive	inactive
CN(C)CCNCc1ncsc1-c1ccc2c(Nc3ccc(F)cc3Cl)ccnc2c1	95% (active)	-1%	0	100% (active)	inactive	inactive	inactive	inactive
CC(C)CNCc1cccc(-c2cccc(CN(CCN(C)C)C(=O)Nc3ccccc3)c2)c1	62% (active)	34%	4	99% (active)	inactive	inactive	inactive	inactive
CN1CCN(CC(=O)Nc2ccc(-c3ccc(-c4nc5ccc(C(F)(F)F)cc5[nH]4)cc3)cc2)CC1	98% (active)	43%	-3	101% (active)	inactive	inactive	inactive	inactive
O=C(NCc1cccc(C(F)(F)F)c1)c1ccc(CNC(=O)c2ccc(O)c(-c3ccc(Cl)c(Cl)c3)c2)cc1	15%	7%	2	92% (active)	inactive	inactive	inactive	inactive
COc1cc2nc(SCC(C)C)n(CCCn3ccnc3)c(=N)c2cc1OC	78% (active)	15%	-2	99% (active)	inactive	inactive	inactive	inactive
COCCOc1cc(C)c(C2CCN(CCCCNC(=O)c3ccc(NC(=O)c4ccc(Cl)cc4)cc3)CC2)cc1C	30%	15%	-2	88% (active)	inactive	inactive	inactive	inactive

Structure (SMILES)	growth inhibition [1]	inhibition [2]	inhibition [3] [%]	growth inhibition [4]	outcome [5]	outcome [6]	outcome [7]	outcome [8]
COc1ccc(-c2cnc3[nH]cc(-c4ccc(CCC(=O)O)cc4)c3c2)cn1	95% (active)	25%	-5	98% (active)	inactive	inactive	inactive	inactive
CCc1ccc(CN2CCC(CNC(=O)c3cc(-c4cccc(Cl)c4)cs3)C2)cc1 (stereo not given)	19%	27%	4	88% (active)	inactive	inactive	inactive	inactive
COc1ccc2nc(C)cc(NN=Cc3ccccc3F)c2c1	100% (active)	3%	-4	100% (active)	inactive	inactive	inactive	inactive
CCOC(=O)c1ccc(NC(=O)Nc2ccc(-c3cccc(-c4nc5c(C)cccc5[nH]4)c3)cc2)cc1	100% (active)	91% (active)	-2	101% (active)	inactive	inactive	inactive	inactive
CC(=O)Nc1ccc2[nH]cc(C3CCN(CC4CCC(NC(=O)/C=C/c5ccccc5Cl)CC4)CC3)c2n1 (stereo not given)	79% (active)	16%	-1	101% (active)	inactive	inactive	inactive	inactive
CCN1CCCC(Nc2ccnc3cc4ccccc4cc23)C1 (stereo not given)	100% (active)	38%	2	101% (active)	inactive	inactive	inactive	inactive
CCCN(CC1CC1)c1nc(C)nc2c(-c3ccccc3)cc(C)cc12	78% (active)	72% (active)	1	96% (active)	inactive	inactive	inactive	inactive
Cc1ccccc1CNc1noc(-c2sccc2Br)n1	88% (active)	-2%	-3	99% (active)	inactive	inactive	inactive	inactive
CC1(C)[C@H]2CC[C@@H](CNc3nc(NCC(=O)Nc4ccc5ccccc5c4)nc(N4CCC(N5CCCC5)CC4)n3)[C@@H]1C2	20%	6%	-5	93% (active)	inactive	inactive	inactive	inactive
O=C(Nc1cccnc1)c1ccc(-c2cc3ccncc3cc2OC2CCNCC2)s1	12%	-5%	1	97% (active)	inactive	inactive	inactive	inactive
Cc1nnsc1C(=O)Nc1cccc(-c2ccc(-c3nc4ccc(F)cc4[nH]3)s2)c1	22%	62% (active)	4	89% (active)	inactive	inactive	inactive	inactive
COc1cc2nc(NCCn3ccnc3C)nc(NCCc3ccccc3)c2cc1OC	0%	21%	-6	99% (active)	inactive	inactive	inactive	inactive
O=C(CN1CCCC1)Nc1cccc(C(=O)Nc2cccc(C(F)(F)F)c2)c1	83% (active)	9%	1	95% (active)	inactive	inactive	inactive	inactive
COc1ccc(-c2ccc(Nc3cccc(S(=O)(=O)CCN4CCC(CCN(C)C)CC4)c3)nc2)cn1	9%	44%	3	100% (active)	inactive	inactive	inactive	inactive
CCOc1cc(C)ccc1C1CCN(CCCCNC(=O)c2ccc(-c3ccc(C(F)(F)F)cn3)cc2)CC1	45%	55% (active)	5	99% (active)	inactive	inactive	inactive	inactive
Cc1cccc(NC(c2cccs2)c2c(NC(=O)c3ccccc3)sc(C)c2C)n1 (stereo not given)	80% (active)	-8%	1	88% (active)	inactive	inactive	inactive	inactive
O=C(C=NO)Nc1ccccc1[N+](=O)[O-]	-2%	-14%	-2	99% (active)	inactive	inactive	inactive	inactive
COc1ccc2nccc(NN=Cc3ccc(F)cc3)c2c1	54% (active)	2%	-2	98% (active)	inactive	inactive	inactive	inactive
NC(Cc1cccc(I)c1)C(=O)NCC1CCCO1 (stereo not given)	50% (active)	52% (active)	1	98% (active)	inactive	inactive	inactive	inactive
O=C(Nc1cccc(CN2CCN(Cc3ccc(O)cc3)CC2)c1)c1ccc(-c2ccccc2)cc1	67% (active)	40%	1	101% (active)	inactive	inactive	inactive	inactive
